Screen size: about 39,000 compounds; about 3,300 (8.5%) were called active. The full list was thinned out, with actives kept by preference.
The compounds below were run on HepG2 (assay: cytotoxicity call (relative viability < 0.9)). Conditions: 10 µM.

| SMILES | cytotoxicity call |
| --- | --- |
| C[C@H]1CCCCO[C@H](CN(C)Cc2ccc(Cl)c(Cl)c2)[C@@H](C)CN([C@@H](C)CO)C(=O)c2cc(NC(=O)Nc3cccc4ccccc34)ccc2O1 | inactive |
| C[C@H](CO)N1C[C@H](C)[C@H](CN(C)S(=O)(=O)c2cccs2)OCCCC[C@H](C)Oc2ccc(NC(=O)C3CCCCC3)cc2C1=O | inactive |
| C=CC(=O)N1CC[C@@H](Oc2nc(Nc3ccc(N4CCC(N5CCN(C)CC5)CC4)cc3)c(C(N)=O)nc2CC)C1 | active |
| C[C@H]1CN([C@@H](C)CO)C(=O)c2cc(C#Cc3ccncc3)cnc2O[C@H]1CN(C)S(=O)(=O)c1ccccc1F | active |
| C[C@@H]1CN([C@@H](C)CO)C(=O)Cc2cc(NS(=O)(=O)c3cccs3)ccc2O[C@H]1CN(C)S(=O)(=O)c1ccc(F)cc1 | inactive |
| C[C@@H]1CCCCO[C@@H](CN(C)C(=O)Nc2cccc3ccccc23)[C@H](C)CN([C@@H](C)CO)C(=O)c2cc(NC(=O)CCC(F)(F)F)ccc2O1 | inactive |
| C[C@H](CO)N1C[C@H](C)[C@H](CN(C)Cc2ccccc2)OCCCC[C@H](C)Oc2ccc(NS(=O)(=O)c3ccccc3)cc2C1=O | inactive |
| COc1cccc(S(=O)(=O)N2[C@@H]3CC[C@@H](C3)[C@H]2c2nc3cccc(OCc4ccc(F)cc4)c3[nH]2)c1 | active |
| Cc1ccc(S(=O)(=O)N(C)C[C@H]2Oc3c(NC(=O)NC(C)C)cccc3C(=O)N([C@@H](C)CO)C[C@@H]2C)cc1 | inactive |
| C[C@@H]1CN([C@@H](C)CO)C(=O)c2ccccc2-c2ccccc2CO[C@@H]1CN(C)C(=O)c1cc(Cl)cc(Cl)c1 | inactive |
| Nc1nc(N)c2nc(CNc3ccc(C(=O)NC(CCC(=O)O)C(=O)O)cc3)cnc2n1 (stereo not given) | active |
| Cc1noc(C)c1S(=O)(=O)Nc1ccc2c(c1)C(=O)N([C@@H](C)CO)C[C@H](C)[C@H](CN(C)S(C)(=O)=O)O2 | inactive |
| O=C(O)c1cc(O)c2c(O)c3c(O[C@H]4O[C@H](CO)[C@@H](O)[C@H](O)[C@H]4O)cccc3c(-c3c4cc(C(=O)O)cc(O)c4c(O)c4c(O[C@H]5O[C@H](CO)[C@@H](O)[C@H](O)[C@H]5O)cccc34)c2c1 | active |
| C[C@@H]1CCCCO[C@H](CN(C)S(=O)(=O)c2ccc(Cl)cc2)[C@H](C)CN([C@@H](C)CO)C(=O)c2cc(NS(=O)(=O)c3ccc(Cl)cc3)ccc2O1 | active |
| C[C@@H]1CCCCO[C@@H](CN(C)S(=O)(=O)c2ccccc2)[C@H](C)CN([C@H](C)CO)C(=O)c2cc(NC(=O)c3ccccc3)ccc2O1 | inactive |
| C[C@@H]1CCCCO[C@@H](CN(C)C(=O)Nc2cccc3ccccc23)[C@H](C)CN([C@H](C)CO)C(=O)c2cc(N(C)C)ccc2O1 | inactive |
| CC1=CC2(CO)C(=O)[C@]3(CO3)C1[C@H]1[C@]2(C)C=C(CO)C(=O)[C@]12CO2 (stereo not given in full) | inactive |
| C[C@H]1CN([C@@H](C)CO)C(=O)c2cc(C#CCc3ccccc3)cnc2O[C@@H]1CN(C)C(=O)Cc1cccnc1 | inactive |
| C[C@H](CO)N1C[C@H](C)[C@H](CN(C)CC2CC2)OCCCC[C@H](C)Oc2ccc(NC(=O)Nc3cccc4ccccc34)cc2C1=O | inactive |
| Cc1ccc(S(=O)(=O)N(C)C[C@H]2Oc3ccc(NC(=O)Nc4ccc(C(F)(F)F)cc4)cc3C(=O)N([C@@H](C)CO)C[C@@H]2C)cc1 | inactive |
| COc1ccc(S(=O)(=O)Nc2cccc3c2O[C@H](CN(C)S(=O)(=O)c2cccs2)[C@@H](C)CN([C@H](C)CO)C3=O)cc1 | inactive |

| SMILES | cytotoxicity call |
| --- | --- |
| COc1ccc2nc3ccc(Cl)cc3c(SCCCN)c2c1 | inactive |
| Cc1noc(C)c1S(=O)(=O)N(C)C[C@@H]1OCc2cn(nn2)CCCC(=O)N([C@H](C)CO)C[C@@H]1C | inactive |
| C[C@@H]1CN([C@@H](C)CO)S(=O)(=O)c2ccc(C#CC3CC3)cc2O[C@H]1CN(C)C(=O)c1cccc(F)c1 | inactive |
| CC(C)NC(=O)Nc1ccc2c(c1)C(=O)N([C@H](C)CO)C[C@@H](C)[C@H](CN(C)S(=O)(=O)c1cccs1)O2 | inactive |
| COc1ccc(S(=O)(=O)N(C)C[C@@H]2Oc3c(NC(=O)Nc4cccc5ccccc45)cccc3C(=O)N([C@@H](C)CO)C[C@@H]2C)cc1 | inactive |
| C=CC[C@@H](CC(=O)N[C@H](CO)Cc1ccccc1)C(=O)N[C@H](COC(=O)[C@@H](CC=C)Cc1ccc(F)cc1)Cc1c[nH]c2ccccc12 | inactive |
| COc1ccc(S(=O)(=O)Nc2ccc3c(c2)C(=O)N([C@@H](C)CO)C[C@@H](C)[C@H](CN(C)C(=O)Nc2c(C)noc2C)OCCCC[C@H](C)O3)cc1 | inactive |
| COc1cc([C@@H](O)CO)ccc1OS(=O)(=O)O | inactive |
| C[C@H](CO)N1C[C@H](C)[C@H](CN(C)C(=O)Nc2ccc(C(F)(F)F)cc2)Oc2ccc(NC(=O)Cc3cn(C)c4ccccc34)cc2C1=O | inactive |
| COc1cccc(S(=O)(=O)N2C[C@H](O)COC[C@H]3O[C@H](CC(=O)NCCCN4CCOCC4)CC[C@@H]32)c1 | inactive |
| COc1ccc(CN(C)C[C@H]2Oc3ccc(NC(=O)Nc4cccc5ccccc45)cc3C(=O)N([C@@H](C)CO)C[C@H]2C)cc1 | inactive |
| COc1ccc([Si](C)(C)[C@H]2[C@H](CC(=O)N3CCC[C@H]3CO)O[C@@]3(C(=O)N(Cc4cccc(N5C(=O)COc6ccccc65)c4)c4ccccc43)[C@@H]2C)cc1 | inactive |
| Cc1noc(C)c1S(=O)(=O)N(C)C[C@H]1OCCCC[C@H](C)Oc2ccc(NC(=O)Nc3cccc4ccccc34)cc2C(=O)N([C@H](C)CO)C[C@H]1C | inactive |
| Cc1ccc(S(=O)(=O)N(C)C[C@@H]2Oc3cc(C#Cc4ccncc4)ccc3S(=O)(=O)N([C@H](C)CO)C[C@@H]2C)cc1 | active |
| COc1ccccc1S(=O)(=O)N[C@H]1CC[C@@H](CCNC(=O)C2CCOCC2)O[C@H]1CO | inactive |
| CC[C@@H](C)CCCCC(=O)N[C@@H](CCN)C(=O)N[C@H](C(=O)N[C@@H](CCN)C(=O)N[C@H]1CCNC(=O)[C@H]([C@@H](C)O)NC(=O)[C@H](CCN)NC(=O)[C@H](CCN)NC(=O)[C@H](CC(C)C)NC(=O)[C@@H](Cc2ccccc2)NC(=O)[C@@H](CCN)NC1=O)[C@@H](C)O | inactive |
| CC=Cc1ccc2n(c1=O)C[C@H]1[C@H](CO)[C@@H](C(=O)NC3CCC3)N(S(C)(=O)=O)[C@@H]21 | inactive |
| C[C@H](CO)N1C[C@H](C)[C@H](CN(C)Cc2ccc(Oc3ccccc3)cc2)Oc2ccc(NC(=O)CCC(F)(F)F)cc2C1=O | inactive |
| C[C@H](CO)N1C[C@H](C)[C@@H](CN(C)Cc2ccc(C(=O)Nc3ccccc3N)cc2)OCCCC[C@H](C)Oc2ccc(N(C)C)cc2C1=O | inactive |
| COc1ccc(S(=O)(=O)Nc2ccc3c(c2)C(=O)N([C@@H](C)CO)C[C@H](C)[C@H](CN(C)Cc2ccc4c(c2)OCO4)OCCCC[C@@H](C)O3)cc1 | inactive |
| COc1ccc(CN(C)C[C@H]2OCCCC[C@@H](C)Oc3ccc(NS(=O)(=O)c4ccc(F)cc4)cc3C(=O)N([C@H](C)CO)C[C@@H]2C)cc1 | inactive |
